In test [1] the target is T1, Serine/threonine-protein kinase D2 (Homo sapiens) (UniProt Q9BZL6).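 Also: mean value of PRKD2 inhibition, from the GSK PKIS screening panel.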
T1 sequence (whole entry): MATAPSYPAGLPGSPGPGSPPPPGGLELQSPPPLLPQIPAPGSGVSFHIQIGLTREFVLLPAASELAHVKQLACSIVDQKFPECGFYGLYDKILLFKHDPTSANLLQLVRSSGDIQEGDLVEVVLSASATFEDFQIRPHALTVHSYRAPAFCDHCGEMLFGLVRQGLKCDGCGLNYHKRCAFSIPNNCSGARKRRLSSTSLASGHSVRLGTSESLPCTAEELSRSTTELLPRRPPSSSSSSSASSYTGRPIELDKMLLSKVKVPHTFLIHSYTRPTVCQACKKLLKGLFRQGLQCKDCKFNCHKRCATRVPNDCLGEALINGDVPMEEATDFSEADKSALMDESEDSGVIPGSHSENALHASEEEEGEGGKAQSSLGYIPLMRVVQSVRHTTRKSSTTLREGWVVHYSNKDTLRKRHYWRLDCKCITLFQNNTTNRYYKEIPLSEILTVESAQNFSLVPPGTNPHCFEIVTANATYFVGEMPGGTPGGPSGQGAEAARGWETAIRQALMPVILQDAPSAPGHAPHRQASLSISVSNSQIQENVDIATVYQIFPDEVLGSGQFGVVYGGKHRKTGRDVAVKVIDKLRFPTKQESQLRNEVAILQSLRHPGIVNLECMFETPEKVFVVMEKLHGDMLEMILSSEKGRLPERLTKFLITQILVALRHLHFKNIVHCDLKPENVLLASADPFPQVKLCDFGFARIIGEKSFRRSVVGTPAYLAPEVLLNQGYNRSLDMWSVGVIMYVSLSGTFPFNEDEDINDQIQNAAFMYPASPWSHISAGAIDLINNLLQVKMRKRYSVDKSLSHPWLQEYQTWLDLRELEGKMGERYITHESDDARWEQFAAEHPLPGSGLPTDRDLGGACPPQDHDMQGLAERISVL
Particulars: at 1 µM.

The target in test [2] is T2, Serine/threonine-protein kinase D3 (Homo sapiens) (UniProt O94806).
T2 sequence (whole entry): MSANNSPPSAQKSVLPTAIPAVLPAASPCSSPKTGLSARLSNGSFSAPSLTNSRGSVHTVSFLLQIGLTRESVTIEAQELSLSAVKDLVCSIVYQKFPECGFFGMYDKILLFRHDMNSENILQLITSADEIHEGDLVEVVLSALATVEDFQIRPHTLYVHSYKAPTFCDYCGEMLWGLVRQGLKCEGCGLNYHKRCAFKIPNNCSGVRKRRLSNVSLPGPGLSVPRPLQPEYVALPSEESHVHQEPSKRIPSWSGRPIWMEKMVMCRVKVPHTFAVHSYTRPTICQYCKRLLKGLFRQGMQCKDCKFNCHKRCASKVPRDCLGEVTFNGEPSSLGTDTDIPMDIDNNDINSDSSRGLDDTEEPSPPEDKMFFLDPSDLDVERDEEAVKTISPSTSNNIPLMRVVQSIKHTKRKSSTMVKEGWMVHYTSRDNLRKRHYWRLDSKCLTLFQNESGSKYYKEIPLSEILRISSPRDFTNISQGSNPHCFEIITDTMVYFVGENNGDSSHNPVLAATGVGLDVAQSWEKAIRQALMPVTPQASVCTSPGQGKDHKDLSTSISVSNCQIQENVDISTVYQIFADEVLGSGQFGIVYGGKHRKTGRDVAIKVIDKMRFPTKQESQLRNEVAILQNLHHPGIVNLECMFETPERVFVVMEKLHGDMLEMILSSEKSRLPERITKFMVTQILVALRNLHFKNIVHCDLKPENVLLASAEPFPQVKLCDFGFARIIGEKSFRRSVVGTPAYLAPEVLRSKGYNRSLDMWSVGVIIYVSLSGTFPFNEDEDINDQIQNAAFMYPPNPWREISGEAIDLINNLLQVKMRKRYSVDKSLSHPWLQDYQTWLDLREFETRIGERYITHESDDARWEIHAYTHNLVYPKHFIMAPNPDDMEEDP
Particulars: at 0.1 µM.

For test [3], the target named is T2, Serine/threonine-protein kinase D3 (Homo sapiens). Particulars: at 1 µM.
The target in test [4] is T3, cGMP-dependent protein kinase 1 (Homo sapiens) (UniProt Q13976).
T3 sequence (whole entry): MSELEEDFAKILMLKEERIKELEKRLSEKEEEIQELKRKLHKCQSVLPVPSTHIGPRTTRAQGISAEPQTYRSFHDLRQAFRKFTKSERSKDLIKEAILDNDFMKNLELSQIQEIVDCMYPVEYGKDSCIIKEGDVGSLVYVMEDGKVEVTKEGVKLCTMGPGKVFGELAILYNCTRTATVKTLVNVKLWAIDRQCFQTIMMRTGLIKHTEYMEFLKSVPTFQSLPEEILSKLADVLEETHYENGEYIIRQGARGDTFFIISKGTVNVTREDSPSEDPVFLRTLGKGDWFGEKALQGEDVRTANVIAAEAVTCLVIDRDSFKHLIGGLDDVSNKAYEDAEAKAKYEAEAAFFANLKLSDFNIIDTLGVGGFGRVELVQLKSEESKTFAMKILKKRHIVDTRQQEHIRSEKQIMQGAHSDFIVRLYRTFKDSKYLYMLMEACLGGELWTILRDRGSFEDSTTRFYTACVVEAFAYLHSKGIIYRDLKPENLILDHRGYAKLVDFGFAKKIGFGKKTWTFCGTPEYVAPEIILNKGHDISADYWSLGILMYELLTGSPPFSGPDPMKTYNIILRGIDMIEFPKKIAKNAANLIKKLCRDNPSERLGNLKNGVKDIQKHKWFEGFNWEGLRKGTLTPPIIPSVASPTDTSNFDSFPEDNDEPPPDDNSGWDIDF
Particulars: at 0.1 µM.

Test [5] concerns the target T3, cGMP-dependent protein kinase 1 (Homo sapiens). The note with it: at 1 µM.
Test [6] concerns the target T4, cGMP-dependent protein kinase 2 (Homo sapiens) (UniProt Q13237).
T4 sequence (whole entry): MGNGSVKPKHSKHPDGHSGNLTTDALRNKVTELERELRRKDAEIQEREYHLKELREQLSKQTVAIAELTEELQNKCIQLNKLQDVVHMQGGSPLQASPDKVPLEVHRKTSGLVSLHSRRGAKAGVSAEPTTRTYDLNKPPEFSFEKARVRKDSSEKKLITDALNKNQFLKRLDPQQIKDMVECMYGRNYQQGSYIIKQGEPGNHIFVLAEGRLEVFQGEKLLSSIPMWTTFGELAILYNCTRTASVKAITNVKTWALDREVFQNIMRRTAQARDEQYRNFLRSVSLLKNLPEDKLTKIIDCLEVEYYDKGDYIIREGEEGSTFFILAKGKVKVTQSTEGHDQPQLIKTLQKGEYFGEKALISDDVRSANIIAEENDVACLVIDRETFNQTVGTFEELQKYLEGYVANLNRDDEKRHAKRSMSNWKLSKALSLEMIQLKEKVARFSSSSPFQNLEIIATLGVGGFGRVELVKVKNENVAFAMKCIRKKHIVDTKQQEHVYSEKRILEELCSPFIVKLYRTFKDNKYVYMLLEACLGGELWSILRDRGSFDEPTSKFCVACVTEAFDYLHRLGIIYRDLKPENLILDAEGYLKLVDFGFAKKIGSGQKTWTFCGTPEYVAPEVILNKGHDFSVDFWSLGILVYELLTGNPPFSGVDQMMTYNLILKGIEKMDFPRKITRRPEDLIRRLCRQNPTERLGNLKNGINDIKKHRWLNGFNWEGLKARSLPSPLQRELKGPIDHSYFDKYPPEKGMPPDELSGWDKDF
Particulars: at 0.1 µM.

Test [7] addresses T4, cGMP-dependent protein kinase 2 (Homo sapiens). The note with it: at 1 µM.
In test [8] the target is T5, cAMP-dependent protein kinase catalytic subunit PRKX (Homo sapiens) (UniProt P51817).
T5 sequence (whole entry): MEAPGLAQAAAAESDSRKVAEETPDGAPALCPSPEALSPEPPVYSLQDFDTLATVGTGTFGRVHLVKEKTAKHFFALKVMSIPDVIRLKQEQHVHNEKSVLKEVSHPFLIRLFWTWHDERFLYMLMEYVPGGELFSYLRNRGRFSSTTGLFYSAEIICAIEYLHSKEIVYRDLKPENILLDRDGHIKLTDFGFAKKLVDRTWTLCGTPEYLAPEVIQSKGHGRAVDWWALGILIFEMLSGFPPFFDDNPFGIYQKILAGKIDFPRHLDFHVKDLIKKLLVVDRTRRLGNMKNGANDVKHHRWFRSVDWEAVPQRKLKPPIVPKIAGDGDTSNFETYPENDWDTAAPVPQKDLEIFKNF
Particulars: at 0.1 µM.

In test [9] the target is T5, cAMP-dependent protein kinase catalytic subunit PRKX (Homo sapiens). Particulars: at 1 µM.
In test [10] the target is Rho-associated protein kinase 1 (Homo sapiens) (UniProt Q13464). The note with it: at 0.1 µM.
Test [11] has the same target. Particulars: at 1 µM.
The target in test [12] is Rho-associated protein kinase 2 (Homo sapiens) (UniProt O75116). The note with it: at 0.1 µM.
Sequence of Rho-associated protein kinase 2 (Homo sapiens) (O75116 whole entry, looked up): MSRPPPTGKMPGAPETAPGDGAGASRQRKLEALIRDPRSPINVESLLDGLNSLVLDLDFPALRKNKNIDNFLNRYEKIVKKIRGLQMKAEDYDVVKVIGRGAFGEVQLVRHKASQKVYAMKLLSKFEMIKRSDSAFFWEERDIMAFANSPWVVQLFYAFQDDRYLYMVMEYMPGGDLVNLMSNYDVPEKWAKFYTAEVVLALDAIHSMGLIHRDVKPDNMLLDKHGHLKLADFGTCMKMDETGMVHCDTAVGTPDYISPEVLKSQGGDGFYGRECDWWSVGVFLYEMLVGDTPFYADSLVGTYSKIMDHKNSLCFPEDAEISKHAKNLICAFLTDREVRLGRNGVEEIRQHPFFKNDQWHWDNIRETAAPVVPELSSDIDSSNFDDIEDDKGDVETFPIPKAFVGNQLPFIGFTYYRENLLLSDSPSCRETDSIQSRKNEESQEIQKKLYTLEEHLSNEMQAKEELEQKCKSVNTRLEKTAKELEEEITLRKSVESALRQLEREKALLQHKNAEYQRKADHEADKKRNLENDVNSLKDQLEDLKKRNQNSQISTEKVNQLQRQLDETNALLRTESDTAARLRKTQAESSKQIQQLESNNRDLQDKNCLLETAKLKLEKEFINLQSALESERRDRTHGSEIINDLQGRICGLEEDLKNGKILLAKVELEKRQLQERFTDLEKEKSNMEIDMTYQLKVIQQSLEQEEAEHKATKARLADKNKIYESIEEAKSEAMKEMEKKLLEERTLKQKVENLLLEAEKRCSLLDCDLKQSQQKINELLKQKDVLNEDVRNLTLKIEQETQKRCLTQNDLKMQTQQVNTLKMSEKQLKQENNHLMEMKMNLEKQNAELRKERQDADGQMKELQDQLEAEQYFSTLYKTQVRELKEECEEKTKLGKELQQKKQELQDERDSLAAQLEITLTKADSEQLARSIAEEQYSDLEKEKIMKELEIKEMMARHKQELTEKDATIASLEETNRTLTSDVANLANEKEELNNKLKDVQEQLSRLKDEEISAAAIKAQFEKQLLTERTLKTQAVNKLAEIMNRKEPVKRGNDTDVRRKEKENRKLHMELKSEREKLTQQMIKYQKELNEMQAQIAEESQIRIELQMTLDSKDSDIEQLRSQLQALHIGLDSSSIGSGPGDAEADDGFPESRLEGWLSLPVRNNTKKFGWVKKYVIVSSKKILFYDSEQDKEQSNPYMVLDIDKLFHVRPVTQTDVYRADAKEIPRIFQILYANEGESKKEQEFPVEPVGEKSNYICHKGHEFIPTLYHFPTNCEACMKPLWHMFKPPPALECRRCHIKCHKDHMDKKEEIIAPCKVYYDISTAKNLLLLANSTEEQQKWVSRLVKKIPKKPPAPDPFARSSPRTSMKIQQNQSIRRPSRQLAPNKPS
Test [13] shares this target. The note with it: at 1 µM.
In test [14] the target is Ribosomal protein S6 kinase alpha-1 (Homo sapiens) (UniProt Q15418). Particulars: at 0.1 µM.
Sequence of Ribosomal protein S6 kinase alpha-1 (Homo sapiens) (Q15418 whole entry): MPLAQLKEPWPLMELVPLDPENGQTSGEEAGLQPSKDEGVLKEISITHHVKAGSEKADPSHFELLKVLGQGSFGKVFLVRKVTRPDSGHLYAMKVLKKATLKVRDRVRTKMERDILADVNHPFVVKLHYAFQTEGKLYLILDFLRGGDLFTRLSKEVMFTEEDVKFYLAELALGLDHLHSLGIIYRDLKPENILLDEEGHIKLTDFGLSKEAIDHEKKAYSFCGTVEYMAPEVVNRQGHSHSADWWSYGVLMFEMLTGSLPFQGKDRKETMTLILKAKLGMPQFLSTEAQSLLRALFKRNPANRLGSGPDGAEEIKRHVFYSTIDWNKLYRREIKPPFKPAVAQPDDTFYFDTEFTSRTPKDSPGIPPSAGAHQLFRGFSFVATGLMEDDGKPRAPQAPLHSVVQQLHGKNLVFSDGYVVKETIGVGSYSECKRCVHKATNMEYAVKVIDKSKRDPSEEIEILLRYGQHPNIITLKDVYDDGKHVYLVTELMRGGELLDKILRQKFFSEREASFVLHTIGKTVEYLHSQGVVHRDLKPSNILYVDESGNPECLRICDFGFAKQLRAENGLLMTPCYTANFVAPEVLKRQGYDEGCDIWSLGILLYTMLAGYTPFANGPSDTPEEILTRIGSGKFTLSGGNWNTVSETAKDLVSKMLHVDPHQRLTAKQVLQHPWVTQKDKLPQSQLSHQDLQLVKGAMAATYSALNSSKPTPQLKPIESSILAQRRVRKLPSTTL
The target is the same in test [15]. Particulars: at 1 µM.
The target in test [16] is Ribosomal protein S6 kinase alpha-3 (Homo sapiens) (UniProt P51812). Particulars: at 0.1 µM.
Sequence of Ribosomal protein S6 kinase alpha-3 (Homo sapiens) (P51812 whole entry): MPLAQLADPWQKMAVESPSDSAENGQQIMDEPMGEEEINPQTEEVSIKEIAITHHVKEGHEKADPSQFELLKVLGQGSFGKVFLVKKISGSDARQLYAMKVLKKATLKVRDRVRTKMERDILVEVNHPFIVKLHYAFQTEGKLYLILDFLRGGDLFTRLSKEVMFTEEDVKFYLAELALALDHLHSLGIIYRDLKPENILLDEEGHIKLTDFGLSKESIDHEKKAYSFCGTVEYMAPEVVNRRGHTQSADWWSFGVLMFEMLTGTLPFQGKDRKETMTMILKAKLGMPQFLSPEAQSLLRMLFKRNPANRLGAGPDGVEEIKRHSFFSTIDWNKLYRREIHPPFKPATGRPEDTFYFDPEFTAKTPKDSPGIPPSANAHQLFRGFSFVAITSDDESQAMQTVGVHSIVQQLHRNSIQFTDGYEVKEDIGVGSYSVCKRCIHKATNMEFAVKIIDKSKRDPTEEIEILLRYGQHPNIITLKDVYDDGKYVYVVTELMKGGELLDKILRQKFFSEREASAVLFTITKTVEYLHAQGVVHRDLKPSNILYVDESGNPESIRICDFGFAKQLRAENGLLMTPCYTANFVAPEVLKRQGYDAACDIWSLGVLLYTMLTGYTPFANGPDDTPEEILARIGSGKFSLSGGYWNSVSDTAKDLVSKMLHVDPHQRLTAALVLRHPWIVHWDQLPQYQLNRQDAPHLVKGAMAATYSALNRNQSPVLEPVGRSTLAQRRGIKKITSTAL
The target is the same in test [17]. Particulars: at 1 µM.
Test [18] concerns the target Ribosomal protein S6 kinase alpha-2 (Homo sapiens) (UniProt Q15349). The note with it: at 0.1 µM.
Test [19] has the same target. Particulars: at 1 µM.
In test [20] the target is Ribosomal protein S6 kinase alpha-6 (Homo sapiens) (UniProt Q9UK32). The note with it: at 0.1 µM.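 Also: reported value is the mean inhibition of RSK4, from the GSK PKIS kinase inhibitor screen.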
Sequence of Ribosomal protein S6 kinase alpha-6 (Homo sapiens) (Q9UK32 whole entry): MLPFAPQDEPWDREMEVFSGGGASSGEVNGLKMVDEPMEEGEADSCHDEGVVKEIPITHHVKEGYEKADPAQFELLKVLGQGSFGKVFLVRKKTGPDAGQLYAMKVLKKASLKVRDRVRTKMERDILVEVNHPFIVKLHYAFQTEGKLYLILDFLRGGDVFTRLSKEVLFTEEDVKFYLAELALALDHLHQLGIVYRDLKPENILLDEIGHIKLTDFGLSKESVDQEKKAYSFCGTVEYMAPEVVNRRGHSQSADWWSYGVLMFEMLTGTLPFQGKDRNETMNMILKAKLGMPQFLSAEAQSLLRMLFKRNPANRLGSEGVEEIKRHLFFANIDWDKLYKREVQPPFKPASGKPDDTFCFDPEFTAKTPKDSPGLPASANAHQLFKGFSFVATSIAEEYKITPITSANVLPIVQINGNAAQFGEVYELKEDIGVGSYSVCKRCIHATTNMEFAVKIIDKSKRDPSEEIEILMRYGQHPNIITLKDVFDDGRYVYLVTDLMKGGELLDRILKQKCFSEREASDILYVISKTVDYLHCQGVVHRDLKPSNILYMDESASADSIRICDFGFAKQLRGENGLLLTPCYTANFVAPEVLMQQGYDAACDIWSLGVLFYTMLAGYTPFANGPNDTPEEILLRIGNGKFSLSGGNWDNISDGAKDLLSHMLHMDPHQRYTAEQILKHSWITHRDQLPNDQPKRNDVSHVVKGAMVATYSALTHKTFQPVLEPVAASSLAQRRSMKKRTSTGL

Sequence of Ribosomal protein S6 kinase alpha-2 (Homo sapiens) (Q15349 whole entry): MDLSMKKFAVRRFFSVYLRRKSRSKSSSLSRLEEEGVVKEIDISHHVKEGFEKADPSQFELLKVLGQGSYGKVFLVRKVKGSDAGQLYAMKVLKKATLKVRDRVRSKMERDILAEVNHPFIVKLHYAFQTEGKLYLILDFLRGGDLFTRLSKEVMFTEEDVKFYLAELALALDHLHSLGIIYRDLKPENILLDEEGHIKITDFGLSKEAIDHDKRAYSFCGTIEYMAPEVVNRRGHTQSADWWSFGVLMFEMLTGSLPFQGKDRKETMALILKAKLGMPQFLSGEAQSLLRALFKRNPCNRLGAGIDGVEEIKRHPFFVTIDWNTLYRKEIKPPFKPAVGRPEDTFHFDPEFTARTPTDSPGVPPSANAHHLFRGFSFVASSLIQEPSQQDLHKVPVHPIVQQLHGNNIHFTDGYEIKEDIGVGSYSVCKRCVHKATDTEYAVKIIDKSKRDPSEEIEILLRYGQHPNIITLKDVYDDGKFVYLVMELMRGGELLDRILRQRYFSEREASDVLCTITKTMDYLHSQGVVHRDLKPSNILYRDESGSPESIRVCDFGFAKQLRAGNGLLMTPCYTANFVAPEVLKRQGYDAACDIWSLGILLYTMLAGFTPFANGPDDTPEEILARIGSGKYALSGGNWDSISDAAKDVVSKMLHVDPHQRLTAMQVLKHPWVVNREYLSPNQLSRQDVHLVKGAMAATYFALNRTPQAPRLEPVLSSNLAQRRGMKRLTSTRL

One may read the inhibition as the change of the read-out against control, counted positive when it falls. With `NS(=O)(=O)c1ccc(N/N=C2\C(=O)Nc3ccc(C(=O)NCc4ccncc4)cc32)cc1`, the inhibition in [1] stood at 18.5%; in test [2] it was 4.33%; in test [3], 16.4%; in test [4], 5%; in test [5] it was 19.3%; in [6], 5.42%. For the same compound, the inhibition in test [7] amounted to 18.4%; in test [8] it was 6.16%; in [9], 15.5%; in test [10] it was 0.63%; in test [11], 5.11%; in test [12] it was 4.18%. Also, the inhibition worked out at 15.1% in test [13]; 1.77% in test [14]; 7.98% in [15]; 2.2% in test [16]; 6.7% in [17]; 1.92% in test [18]. In addition, the inhibition in [19] was 7.63%; in test [20], 3.7%.
For `COC(=O)Nc1nc2ccc(Oc3ccc(NC(=O)Nc4cc(C(F)(F)F)ccc4F)cc3)cc2s1`, the inhibition in test [1] was 1.09%; in test [2], 0.52%; in test [3] it was 0.53%; in [4], 1.65%; in test [5], 2.05%; in [6], 1.07%. Besides, the inhibition in [7] was 1.92%; in test [8], 0.15%; in [9] it was -0.17%; in test [10] it was 0.74%; in test [11], 1.94%; in test [12] it was 0.66%. In addition, the inhibition in test [13] came out at 1.17%; in test [14], 1.59%; in test [15], 2.46%; in [16], 0.8%; in [17], 2.83%; in test [18], 3.19%. Besides, the inhibition in test [19] turned out to be 13.1%; in [20], 0.36%.
For the compound `CC1=C(C(=O)Nc2ccc3[nH]ncc3c2)C(c2ccc(F)cc2)N=C(c2ccc(C(F)(F)F)nc2)N1` (stereo not given), the inhibition in test [1] was 2.33%; in test [2] it was 3.1%; in test [3], 2.8%; in test [4], 7.52%; in test [5] it was 42.2%; in [6], 4.96%. The inhibition in [7] came to 31.1%; in [8], 3.93%; in test [9], 23.6%; in test [10], 31.3%; in test [11], 73.2%; in [12], 35.7%. The inhibition in test [13] is 75%; in test [14] it was 0.61%; in [15], 4.49%; in [16] it was -0.02%; in test [17], 2.71%; in [18], 1.05%. In addition, the inhibition in test [19] was 3.76%; in test [20] it was 0.55%.
Turning to `CNC(=O)c1sc(-n2cnc3cc(OC)c(OC)cc32)cc1OCc1ccccc1C(F)(F)F`, the inhibition worked out at 4.27% in [1]; 4.09% in test [2]; 4.54% in test [3]; 2.58% in test [4]; 2.12% in [5]; 1.27% in [6]. Further, the inhibition turned out to be 1.38% in test [7]; 2.66% in [8]; 1.17% in test [9]; 0.61% in test [10]; 0.26% in [11]; 2.94% in [12]. The inhibition in test [13] turned out to be 1.36%; in test [14], 1.1%; in test [15] it was 2.58%; in test [16], 1.77%; in [17], 3.02%; in test [18], 2.72%. For the same compound, the inhibition in test [19] is 2.3%; in [20] it was 0.81%.
`CS(=O)(=O)CCNCc1ccc(-c2ccc3ncnc(Nc4ccc(OCc5cccc(C(F)(F)F)c5)cc4)c3c2)o1`: the inhibition was 4.34% in test [1]; 5.01% in [2]; 5.61% in test [3]; 3.52% in test [4]; 4.77% in [5]; 2.31% in test [6]. The inhibition in [7] came to 6.67%; in test [8] it was 2.61%; in test [9], 1.41%; in [10] it was 2.09%; in test [11] it was 3.01%; in test [12], 2.07%. Also, the inhibition in test [13] was 3.5%; in [14], 0.96%; in test [15], 2.45%; in [16] it was -0.35%; in test [17] it was 3.53%; in test [18], 1.21%. Further, the values for the inhibition in test [19] and in test [20] were 2.69% and 0.05%, respectively.
